Test results from PubChem BioAssay AID602393 (Broad Institute, 2012).
Among all 350,000 compounds or so, about 7,000 (2%) were called active. The sample as a whole holds a higher share of actives than the screen did. Values without a mark were called inactive. Cut-off read from the data, not from the text of the source: active = activation above about 40%; inconclusive = no clear call, values can overlap the other calls; inactive = below that.

assay: raisers of Bmi1 knock-in reporter signal – mouse ES cells, Bmi1 luciferase knock-in, single point, esBAF inhibitor project, primary screen (AID 602393); conditions: 24 h, at 12.5 µM, active compounds read high, 100% = twice the neutral-well signal;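 note: 0% = median of the plate's neutral control wells and 100% = double that signal; a rise in the Bmi1 reporter signal indicates esBAF inhibition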

| SMILES | reporter increase |
| --- | --- |
| Cc1cc2c(=O)n(C)c(SCC(=O)c3cc4ccccc4o3)nc2s1 | -5.28% |
| CO[C@H]1CN(C)C(=O)c2ccc(NC(=O)C3CCCC3)cc2OC[C@@H](C)NC[C@@H]1C | 0.309% |
| CN1/C(=C\C(=O)c2cccnc2Cl)C(C)(C)c2ccccc21 | 48.4% (active) |
| Cc1ccc(NC(=O)c2ccn(C(=O)Nc3ccccc3)n2)c(C)c1 | 33.7% |
| O=C(CSC1=NCCS1)Nc1nc(-c2ccccc2)cs1 | 5.05% |
| Cc1nn2c(=O)cc(COC(=O)c3ccc(NC(=O)C(C)(C)C)cc3)nc2s1 | 2.43% |
| O=C(CSc1nc2ccccc2o1)N/N=C/c1ccccc1C(=O)O | 28.5% |
| COCC(=O)N1C[C@H](C)[C@@H](OC)CN(C)C(=O)c2cc(NC(=O)c3ccc(OC)cc3)ccc2OC[C@H]1C | -1.57% |
| COCCNC(=O)C[C@H]1CC[C@@H]2[C@@H](COc3ccc(NC(=O)C4CCOCC4)cc3C(=O)N2C)O1 | 0.774% |
| COCCNC(=O)C[C@H]1CC[C@H](NS(=O)(=O)c2ccc(C)cc2)[C@@H](CO)O1 | -2.1% |
| NNC(=O)C1CCCn2c1nc1sc3c(c1c2=O)CCCC3 (stereo not given) | 2.26% |
| O=C(NC1CCCCC1)c1cc(C2CC2)on1 | -10.1% |
| Oc1ccccc1-c1cc(-c2ccc(Cl)cc2)n[nH]1 | 21.6% |
| CCS(=O)(=O)c1ccc(-c2cccc(NC(=O)c3ccc(Br)o3)c2)nn1 | -4.52% |
| CCCN(C)C[C@@H]1Oc2cc(-c3ccc(C)cc3)ccc2S(=O)(=O)N([C@@H](C)CO)C[C@H]1C | -1.82% |
| COc1ccc(CN2C(=O)C(C)S/C2=N/N=C/c2ccco2)cc1 (stereo not given) | 70.2% (active) |
| O=C(Cc1ccccn1)N1[C@@H]2CNc3ccccc3[C@@H]2[C@@H]1CO | -1.83% |
| Cc1ccoc1C(=O)Nc1cccc(Oc2ccccc2)c1 | 69.9% (active) |
| CO[C@H]1CN(C)C(=O)c2ccc(NC(=O)c3cc(C)on3)cc2OC[C@H](C)N(C)C[C@H]1C | -3.45% |
| O=C(OCC(=O)c1c[nH]c2ccccc12)c1cccc(O)c1 | 96.8% (active) |
| O=C(/C=C/c1ccco1)NC(=S)N1CCCCC1 | 11.3% |
| CCNC(=O)C[C@@H]1CC[C@H]2[C@@H](COc3ccc(NC(=O)c4ccccc4Cl)cc3C(=O)N2C)O1 | 2.25% |
| C[C@@H]1CCCCO[C@@H](CN(C)S(=O)(=O)c2cn(C)cn2)[C@@H](C)CN([C@H](C)CO)C(=O)c2cc(NC(=O)c3ccncc3)ccc2O1 | 2.55% |
| CC(C)Cc1ccc(-c2cc3nc(NCc4cccc(Cl)c4)ccn3n2)cc1 | 79.4% (active) |
| CSCCNC(=O)c1ccc2nc(Cc3ccccc3F)oc2c1 | 70.4% (active) |

| SMILES | reporter increase |
| --- | --- |
| CCC(CC)c1nnc(NC(=O)C2CCN(C(=O)c3ccco3)CC2)s1 | 3.96% |
| O=C(NCCc1c[nH]c2ccccc12)c1cccc(Br)c1 | 11.6% |
| O=C(CN1C(=O)COc2ccccc21)Nc1ccc(F)cc1 | 72.1% (active) |
| CC(C)CNS(=O)(=O)c1ccc(C(=O)Nc2ccc3c(c2)OCO3)cc1 | -0.727% |
| CCc1nc(N2CCN(C(C)=O)CC2)c2c3c(sc2n1)CCCC3 | -4.58% |
| CN(C)CC(=O)Nc1ccc2c(c1)[C@H]1C[C@H](CC(=O)NCc3ccc4c(c3)OCO4)O[C@@H](CO)[C@H]1O2 | 2.82% |
| CCc1cc2c(=O)c(-c3ccon3)c(N)oc2cc1OC | 50.4% (active) |
| CC(C)NC(=O)N(C)C[C@@H]1Oc2c(cccc2N(C)C)C(=O)N([C@@H](C)CO)C[C@H]1C | -5.01% |
| CC(NC(=O)COc1cccnc1[N+](=O)[O-])c1ccc(Cl)cc1Cl (stereo not given) | 0.51% |
| Cc1nn(C(C)C(=O)NCCC2=CCCCC2)c(=O)c2nn(-c3ccccc3)c(C)c12 (stereo not given) | 21% |
| COc1ccc(N(CCC(=O)NCCc2ccccc2)S(=O)(=O)c2ccc(C)cc2C)cc1 | 77.9% (active) |
| COc1cccc(C(NC(C)=O)c2nc(-c3cnc4ccccc4c3)cs2)c1 (stereo not given) | -2.81% |
| CCOC(=O)c1c(C)oc(C)c(C(=O)OCC)c1=O | -9.85% |
| COC(=O)/C(=C1\Oc2ccc(C(C)(C)C)cc2S1)C(F)(F)F | 53.4% (active) |
| CCCC(=O)Nc1ccc2c(c1)C(=O)N(C)[C@@H]1CC[C@H](CC(=O)NCCN3CCCCC3)O[C@@H]1CO2 | 0.938% |
| Cc1cccc(C(=O)N[C@H](C(=O)NCc2cccs2)C(C)C)c1 | -4.58% |
| CC(C)c1ccc(C(=O)NCCCc2ccccc2)cc1 | 55.1% (active) |
| Cc1ccc(S(=O)(=O)N[C@@H]2CC[C@H](CCn3cc(C4(O)CCCC4)nn3)O[C@H]2CO)cc1 | 1.86% |
| CCOC(=O)N1CCN(S(=O)(=O)c2ccc(OC)cc2)CC1 | -4.19% |
| Cc1cc(C(=O)Nc2nnc(C3CC3)s2)c(C)s1 | 62.3% (active) |
| COCC(=O)N1C[C@H]2[C@@H](c3ccccc31)[C@@H](CO)N2Cc1ccccc1 | -3.85% |
| Nc1cc(N)nc(SCc2ccc(Cl)cc2)n1 | 33.3% |
| Cc1ccc(S(=O)(=O)N(CC(=O)N/N=C/c2ccc(F)cc2)c2cccc3cccnc23)cc1 | 0.787% |
| CCn1c(SCC(=O)c2ccc(Cl)s2)nnc1-c1cccs1 | 46% (active) |
| COc1cccc(S(=O)(=O)N[C@@H]2CC[C@H](CCNC(=O)Cc3ccncc3)O[C@@H]2CO)c1 | 3.37% |

| SMILES | reporter increase |
| --- | --- |
| Cc1ccc(S(=O)(=O)/N=C(\N)c2ccc(F)cc2)cc1 | 13.3% |
| C[C@H](CO)N1C[C@H](C)[C@H](CN(C)Cc2ccccn2)Oc2ncc(C#CCc3ccccc3)cc2C1=O | -3.58% |
| COc1ccccc1C#Cc1ccc2c(c1)O[C@@H](CN(C)Cc1cncnc1)[C@H](C)CN([C@@H](C)CO)S2(=O)=O | 8.66% |
| COc1ccc(S(=O)(=O)N(C)C[C@H]2Oc3ccc(NC(=O)Nc4ccccc4)cc3CC(=O)N([C@H](C)CO)C[C@@H]2C)cc1 | -4.23% |
| CCC(=O)N1C[C@@H](C)[C@H](OC)CN(C)C(=O)c2ccc(NC(=O)C3CCOCC3)cc2OC[C@@H]1C | -3.82% |
| Nc1nc(COC(=O)CCC(=O)c2ccc(Cl)cc2)nc(Nc2ccccc2)n1 | -2.01% |
| C[C@@H]1CN([C@@H](C)CO)C(=O)c2cccc(NC(=O)Nc3ccc(C(F)(F)F)cc3)c2O[C@@H]1CN(C)S(=O)(=O)c1cccs1 | 0.762% |
| CO[C@@H]1CN(C)C(=O)c2cc(NC(=O)c3ccccc3F)ccc2OC[C@H](C)NC[C@@H]1C | -0.986% |
| COCCN1CCN(C(=O)c2cc(COc3ccc(F)cc3Cl)on2)CC1 | -1.67% |
| COCC(=O)Nc1ccc2c(c1)C(=O)N(C)C[C@H](OC)[C@@H](C)CN(C(=O)c1cnccn1)[C@H](C)CO2 | -3.88% |
| Cc1ccc(NC(=O)c2ccc(Cl)nc2)cc1S(=O)(=O)N1CCOCC1 | 0.751% |
| O=C(C[C@H]1C[C@@H]2c3cc(NC(=O)CC4CC4)ccc3O[C@@H]2[C@H](CO)O1)NCc1ccccn1 | 0.771% |
| Cc1ccccc1S(=O)(=O)NCC[C@@H]1CC[C@H](NC(=O)C2CCCCC2)[C@@H](CO)O1 | 4.09% |
| O=[N+]([O-])c1ccc(N2CCOCC2)cc1 | 6.61% |
| C[C@@H](NC(=O)[C@H]1[C@H](CO)[C@H]2Cn3c(cccc3=O)[C@H]2N1C(=O)C1CC1)c1ccccc1 | 2.89% |
| O=C(Nc1cccc(Cl)c1Cl)c1ccccc1NC(=O)C1CC=CCC1C(=O)O (stereo not given) | 5.49% |
| CC(C)C(=O)Nc1ccc2c(c1)oc1ccccc12 | 60.1% (active) |
| CC1CC(C)CN(CCCNC(=O)c2csc3c2CCCCC3)C1 (stereo not given) | -0.645% |
| COc1cc(-c2noc(C3CCCN(S(=O)(=O)c4cccc(Cl)c4)C3)n2)cc(OC)c1OC (stereo not given) | 0.345% |
| COCC#Cc1cnc2c(c1)C(=O)N([C@@H](C)CO)C[C@@H](C)[C@H](CN(C)C(=O)Nc1ccccc1OC)O2 | -2.03% |
| COCCCN1C(=O)c2ccc(C(=O)Nc3ccc(OC)cc3OC)cc2C1=O | -3.26% |
| CCOC(=O)C1=C(c2ccccc2)O/C(=C(/C(=O)OC)C(F)(F)F)S1 | -7.41% |
| C[C@H]1CCCCO[C@H](CN(C)C(=O)Nc2ccc3c(c2)OCO3)[C@@H](C)CN([C@@H](C)CO)C(=O)c2cc(NC(=O)Nc3ccccc3)ccc2O1 | 10.9% |
| CC(C)NC(=O)Nc1ccc2c(c1)C(=O)N([C@@H](C)CO)C[C@H](C)[C@@H](CN(C)S(C)(=O)=O)O2 | -2.99% |
| O=C(Cc1cccs1)Nc1ccc([N+](=O)[O-])cc1 | 1.47% |
